AmpC nodet inh – blocks E. coli AmpC beta-lactamase in absence of detergent | AmpC nitrocefin hydrolysis, absorbance 480 nm, no detergent | P00811 | Potency, µM (titrated, usually from 28.7 µM) | actives 1.8% (n = 71,000)
Target sequence (P00811 whole entry, looked up): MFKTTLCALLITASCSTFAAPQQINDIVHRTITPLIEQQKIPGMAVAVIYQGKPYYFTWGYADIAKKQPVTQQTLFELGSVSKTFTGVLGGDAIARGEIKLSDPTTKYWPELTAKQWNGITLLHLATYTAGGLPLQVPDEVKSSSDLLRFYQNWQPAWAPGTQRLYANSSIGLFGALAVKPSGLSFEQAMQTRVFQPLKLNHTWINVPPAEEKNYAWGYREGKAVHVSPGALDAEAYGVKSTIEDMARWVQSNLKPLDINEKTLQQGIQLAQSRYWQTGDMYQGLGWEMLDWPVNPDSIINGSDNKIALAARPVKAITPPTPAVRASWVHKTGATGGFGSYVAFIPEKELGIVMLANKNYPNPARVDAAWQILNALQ
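Enzyme, pH 7.0 phosphate. Compound titrations were pre-incubated with AmpC for 15 min at room temperature before nitrocefin (stock 800 uM) addition; product formation was recorded at 480 nm every 20 s for 4 min.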
AmpC inh det – blocks E. coli AmpC beta-lactamase in presence of detergent; purified AmpC, nitrocefin hydrolysis with detergent; Potency, µM (titrated, usually from 28.7 µM); actives 0.09% (n = 71,000); AID 584; active = well fitted curve in the direction sought with a large enough effect; inconclusive = small, poorly fitted or top-dose-only effect
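E. coli AmpC (5.3 nM) in 20 mM phosphate pH 7.0 with 0.01% Triton X-100, preincubated 15 min RT with compound; nitrocefin (2 uL of 800 uM stock) hydrolysis followed by 480 nm absorbance every 20 s over 4 min.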
Anthrax LT inh – blocks cellular internalization of anthrax lethal toxin. Potency, µM (highest dose often 40 µM), most hits filed as inhibitors. actives 0.67% (n = 70,000). Cells, anthrax lethal toxin internalization, FRET ratio (460/530); note: nearly all actives have a fitted effect of over 50% in size
SmPrx2 inh – inhibitors of Schistosoma mansoni peroxiredoxin 2; S. mansoni Prx2 activity coupled to TGR/GSH (TGR is thioredoxin glutathione reductase), NADPH fluorescence loss, qHTS; Potency, µM; actives 0.07% (n = 65,000)
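Prx2 activity was followed as the loss of NADPH fluorescence (ex 365/em 450 nm), read every 30 sec for 8 min after H2O2 start. The enzyme mix (50 nM Prx2, 25 nM TGR, GSH, NADPH; pH 7.4 phosphate buffer) was incubated with compound for 15 min at room temperature first.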
Numbers stand for hits; - = inactive; ? = inconclusive; . = no result shown; ! = not active in a repeat; [ ] = another dose, or the depositor's remark. Sampled rows, rich in hits. Any-hit rate of the full collection: about 2.4%. Unless noted, calls come from the whole dose curve.

SMILES	AmpC nodet inh	AmpC inh det	Anthrax LT inh	SmPrx2 inh
OCCN1CCN(CCCN2c3ccccc3Sc3ccc(Cl)cc32)CC1	-	-	25µM!	-
O=C(Nc1cc(Cl)ccc1O)c1cc2n(n1)C(C(F)(F)F)CC(c1ccc3c(c1)OCO3)N2 (configuration not stated)	7.9µM	-	?	-
Nc1nc(N)c2nc(CNc3ccc(C(=O)N[C@H](CCC(=O)O)C(=O)O)cc3)cnc2n1	-	-	?	-
COc1cccc(-n2c(Cc3cc(=O)[nH]c(=O)[nH]3)nnc2SCC(=O)N2CCCCC2)c1	4µM[single pt active]	-	-	-
CC1(C(=O)NC2CCCCC2)CCC(=O)N1Cc1cccnc1 (configuration not stated)	3.98µM[single pt active]	-	-	-
C[C@@H](C(=O)N[C@@H](CO)Cc1ccccc1)[C@H]1C[C@]1(C)[C@H](NC(=O)OCc1ccccc1)c1ccccc1	-	-	-	-
CC(C)(C)C(=O)[C@@H]1[C@@H]2C(=O)N(c3ccc4c(c3)OCCO4)C(=O)[C@@H]2C2c3ccccc3C=CN21 (some centres not stated)	-	-	1.3µM	-
Oc1ccc(Cl)cc1Cc1cc(Cl)cc(Cc2cc(Cl)ccc2O)c1O	-[5.75 µM]	-[5.75 µM]	4µM	-
NC(=O)C1(N2CCCCC2)CCN(C(=O)c2cccs2)CC1	4µM[single pt active]	-	-	-
CC1CC(C)CN(S(=O)(=O)c2ccc(NC(=O)C3COc4ccccc4O3)cc2)C1 (configuration not stated)	15.8µM[single pt active]	-	?	-
Nc1nc2n(n1)C(c1ccccc1)CC(c1ccc(F)cc1)N2 (configuration not stated)	3.98µM[single pt active]	-	-	-
Cn1c(C(C#N)C(=O)c2sc3ccccc3c2Cl)nc2ccccc21 (configuration not stated)	12.6µM	-	?	-
COc1ccc(S(=O)(=O)Cc2ccc(C(=O)NCCc3ccc(S(N)(=O)=O)cc3)o2)cc1	-	-	-	-
COc1cccc(Nc2cc(C)nc3ccccc23)c1	-	-	-	-
CCCCNC(=O)c1cc2c(-c3ccc(Cl)cc3)nn(C)c2s1	-	-	-	.
[Cd+2].[Cl-].[Cl-]	-	-	?	.
CCOc1ccc(N(CC(=O)N2CC=C(c3ccccc3)CC2)S(=O)(=O)c2c(C)noc2C)cc1	4µM[single pt active]	-	?	-
Cn1cccc1C(=O)N1CCC2(CC1)CCN(c1ccccc1)CC2	-	-	?	-
N#Cc1ccc(CN2CCCC3(CCN(C(=O)c4ccncc4)CC3)C2)cc1	-	-	-	-
Cc1ccc(CCNC(=O)CCNS(=O)(=O)c2ccc3c(c2)c(=O)n(C)c(=O)n3C)cc1	-	-	-	-
COC(=O)c1cc(-c2ccc(OC)c(OC)c2)on1	-	-	-	-
CC(=O)CC(=O)Nc1ccccc1	-	-	-	.
CCOC(=O)N1CCC(NC(=O)C2CCCN(Cc3nc(-c4cccc(Cl)c4)oc3C)C2)CC1 (configuration not stated)	-	-	?	-
CC1CCCCC1NC(=O)CC1Oc2ccccc2NC1=O (configuration not stated)	4µM[single pt active]	-	-	-
Cc1nc2cc(-c3cccc(F)c3)nn2c(C)c1CCC(=O)NC(C)CCc1ccco1 (configuration not stated)	-	-	?	.
SMILES	AmpC nodet inh	AmpC inh det	Anthrax LT inh	SmPrx2 inh
S=C([S-])NCCNC(=S)[S-].[Zn+2]	-	-	?	.
CC(=O)n1nc(-c2ccco2)nc1SCc1ccccc1	?	-	7.9µM	?
Cc1ccc(CCNC(=O)C2CCCN(S(=O)(=O)c3cnc[nH]3)C2)cc1 (configuration not stated)	-	-	-	-
Cc1nc(N2CCOCC2)c2nc(-c3ccccc3)n(CCCN3CCCCC3C)c2n1 (configuration not stated)	-	-	-	.
O=C(O)CC[C@@H](C(=O)O)N1C(=O)[C@@H]2[C@@H]3CC[C@H](C3)[C@@H]2C1=O	-[5.75 µM]	-[5.75 µM]	?	-
O=C(CCSc1nnc2scc(-c3ccccc3)n12)Nc1nc(-c2ccccc2)ns1	5µM	-	-	-
CCC(C)NC(=O)CS(=O)Cc1nc(-c2cccc(OC)c2)oc1C (configuration not stated)	4µM[single pt active]	-	-	-
O=[N+]([O-])/C=C\c1cc2ccccc2[nH]1	-[5.75 µM]	-[5.75 µM]	-[8 µM]	-
OCCN1CCN(C(c2cccs2)c2ccc3cccnc3c2O)CC1 (configuration not stated)	13µM	-	?	-
CCN1CCN(CCCNC(=O)c2cc3cc4ccc(OC)cc4nc3o2)CC1	-	-	?	-
NCCC[C@@H](CC(=O)N[C@@H]1CCNC[C@H]1C(=O)N[C@H](CC(=O)N[C@@H](CCC(=O)O)CC(=O)O)Cc1ccccc1)NC(=O)C[C@H](CO)NC(=O)[C@@H]1CCCC[C@H]1N	-	-	-	-
Cc1ccccc1-c1ccc2ncnc(-n3ccnc3)c2c1	-	-	5µM	-
CCOc1ccc2[nH]c(C)c(CN3CCN(CC)CC3)c(=O)c2c1	-	-	-	-
O=C(CSc1nnc(-c2ccccc2O)o1)Oc1ccc(OCc2ccccc2)cc1	12.6µM[single pt active]	-	-	-
Cc1ccc(CSc2nnc(Cn3c(=O)sc4ccccc43)n2C)cc1	-	-	-	-
N#CC1=C(N)SC(N)=C(C#N)C1c1cccc(Oc2ccccc2)c1	7.9µM	-	?	.
Cc1ccccc1C1CC(c2ccc(F)cc2)Nc2nc(N)nn21 (configuration not stated)	3.98µM[single pt active]	-	?	-
CN(C)c1ccc(C(=O)OCC(=O)c2cccs2)cc1	-	-	-	-
O=C(O)c1nc(-c2ccccc2)[nH]c1C(=O)O	-[5.75 µM]	-[5.75 µM]	-[8 µM]	-
O=C(c1cccc(F)c1)N1CCC[C@@]2(CCN(c3ccccc3)C2)C1	-	-	-	-
O=C(NC1CCCc2ccccc21)C1CCN(c2c(N3CCCC3)c(=O)c2=O)CC1 (configuration not stated)	4µM[single pt active]	-	-	-
NC(=O)c1cccc(S(=O)(=O)N2CC(c3ccccc3)CC2=O)c1 (configuration not stated)	3.98µM[single pt active]	-	-	-
Cc1ccc(N=Nc2c(O)ccc3cc(S(=O)(=O)O)ccc23)cc1	-[5.75 µM]	-[5.75 µM]	-[8 µM]	-
CCC(C)N(CCNC(=O)CC1Oc2ccc(C)cc2NC1=O)C1CCCCC1 (configuration not stated)	-	-	?	-
COc1ccccc1NC(=O)C1(C)Cc2ccccc2C(=O)O1 (configuration not stated)	3.98µM[single pt active]	-	-	-
SMILES	AmpC nodet inh	AmpC inh det	Anthrax LT inh	SmPrx2 inh
Cn1c(Cn2c(=O)sc3ccccc32)nnc1SCC(=O)Nc1ccccc1	3.98µM[single pt active]	-	-	-
O=Cc1ccc(OC2C=CC(c3ccccc3)OC2CO)cc1 (configuration not stated)	.	.	-[8 µM]	.
C[C@H](Cc1ccc(O)c(O)c1)[C@@H](C)Cc1ccc(O)c(O)c1	-	-	15.8µM!	-
O=C(Cn1ncc2c(=O)oc3ccccc3c21)NCC1CCCO1 (configuration not stated)	4µM[single pt active]	-	-	-
Cc1nnc(NC(=O)CCCCCN2C(=O)C3C4C=CC(C4)C3C2=O)s1 (configuration not stated)	3.98µM[single pt active]	-	-	.
Nc1ccccc1S[C@@H](C[N+](=O)[O-])c1ccc2c(c1)OCO2	-[5.75 µM]	-[5.75 µM]	?	-
O=C(C1CC(c2ccc(F)cc2)=NO1)N1CCN(c2ccccc2)CC1 (configuration not stated)	4µM[single pt active]	-	-	-
O=C(C1CC(c2ccc(F)cc2)=NO1)N1CCc2ccccc2C1 (configuration not stated)	4µM[single pt active]	-	?	-
CC(C)(C)OC(=O)NCCc1nnc(S(=O)(=O)Cc2ccc(Cl)cc2Cl)o1	0.04µM	0.016µM	?	-
Cc1nn(-c2ccccc2)c2sc(C(=O)N(CC(=O)NC(C)(C)C)Cc3ccco3)cc12	-	-	12.6µM	-
COc1cccc([C@@H]2Oc3ccc(OC)cc3/C(=N/O[C@@H](C)c3cn([C@H]4COC[C@H]4O)nn3)[C@@H]2O)c1	.	.	-[1.6 µM]	.
CC(=O)O[C@]12CC[N@+]3(C)CCCC[C@@H]3[C-]1Nc1ccccc12	-[5.75 µM]	-[5.75 µM]	-[8 µM]	-
